Assay outcomes deposited in PubChem BioAssay by National Center for Advancing Translational Sciences (NCATS).
Only a selection was taken, and hits are over-represented in it overall.
IMPase inh: cell-permeable inhibitors of inositol monophosphatase (IMPase). P97697. CHO-M1 cells, IP1 accumulation, HTRF TR-FRET ratio. inhibition (IP1 accumulation), % at 46.1 µM. 120,000 tested, under 10 active. AID 901; active means well fitted curve in the direction sought with a large enough effect in the signal ratio, not every such curve was filed as active; inconclusive means small, poorly fitted or top-dose-only effect, or a change in a side signal; inactive means no such curve, though single readings can be large or run the other way; the % refers to the signal ratio;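 further: cells stimulated with carbachol in lithium chloride buffer; higher means more IMPase inhibition seen as more IP1 and lower FRET ratio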
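In this qHTS, compounds (final up to 46 uM) act on CHO-M1 cells that are then activated through the M1 receptor with carbachol, in pH 7.4 buffer containing 50 mM LiCl, for 30 min. IP1 accumulation is quantified by the IP-One immunoassay.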
15-hLO-2 inh: 15-hLO-2 (ALOX15B) enzyme inhibition; O15296; actives 0.56% (n = 110,000); AID 881; Potency, µM (series often up to 57.1 µM), hits mostly inhibitors; purified 15hLO-2, xylenol orange hydroperoxide absorbance; further: nearly all actives have a fitted effect of over 60% in size
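Purified human 15hLO-2 (50 nM final) preincubated with compounds 15 min at room temperature in 25 mM Hepes pH 7.5, 0.01% Triton X-100, then 45 uM arachidonic acid added for 90 min; hydroperoxide detected via ferrous/xylenol orange, 573/405 nm absorbance ratio.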
IMPase Li cell: membrane-permeable IMPase blocker, potentiated with lithium. Potency, µM (highest dose often 59.4 µM), usual class: inhibitors. actives 0.35% (n = 210,000). AID 1457. CHO-M1 cells, IP1 TR-FRET (IP-One), carbachol + lithium;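 further: IP1 builds up when IMPase is blocked and the TR-FRET signal falls; nearly all actives have a fitted effect of over 50% in size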
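Concentration–response in CHO-M1 cells, lithium-potentiated; 30 min at 37C. IP1 detected by competitive TR-FRET after 10 min lysis at RT. Hill-fitted AC50.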
12-hLO inh: 12-hLO (ALOX12) enzyme inhibition; AID 1452; purified 12-hLO, xylenol orange hydroperoxide absorbance; Potency, µM (series often up to 57.1 µM), most hits filed as inhibitors; actives 0.12% (n = 150,000); further: nearly all actives have a fitted effect of over 55% in size
Target sequence (P18054 whole entry, looked up): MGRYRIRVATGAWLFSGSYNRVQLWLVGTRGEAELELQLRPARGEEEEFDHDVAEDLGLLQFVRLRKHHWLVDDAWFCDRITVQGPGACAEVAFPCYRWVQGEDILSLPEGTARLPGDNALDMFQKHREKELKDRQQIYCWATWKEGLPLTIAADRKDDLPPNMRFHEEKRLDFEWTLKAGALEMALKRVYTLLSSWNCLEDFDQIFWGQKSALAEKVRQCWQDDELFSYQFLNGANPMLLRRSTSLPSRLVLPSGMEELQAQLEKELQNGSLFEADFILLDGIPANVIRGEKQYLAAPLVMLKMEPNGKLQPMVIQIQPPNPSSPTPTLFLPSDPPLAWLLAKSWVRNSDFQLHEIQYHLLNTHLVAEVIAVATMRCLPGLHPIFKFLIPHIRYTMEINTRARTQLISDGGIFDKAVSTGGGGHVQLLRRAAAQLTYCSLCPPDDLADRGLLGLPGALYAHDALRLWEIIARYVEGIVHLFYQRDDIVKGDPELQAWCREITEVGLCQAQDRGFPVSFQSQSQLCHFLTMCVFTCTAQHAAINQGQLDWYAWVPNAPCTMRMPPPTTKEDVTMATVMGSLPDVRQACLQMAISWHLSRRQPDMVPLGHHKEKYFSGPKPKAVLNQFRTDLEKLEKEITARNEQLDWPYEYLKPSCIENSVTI
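Xylenol orange chromogenic assay: hydroperoxide from 12hLO oxidises Fe(II), giving red-shifted Fe(III)-XO absorbance. Conditions: 150 nM enzyme, 40 uM arachidonic acid, 25 mM Hepes pH 7.0, 0.01% Triton X-100, 30 min, room temperature.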
A number is an active result; – = inactive; ? = inconclusive; · = not tested or not shown; [ ] = dose if it differs, or a comment. Unless noted, the call rests on the fitted dose curve; in most records, active means well fitted curve in the direction sought with a large enough effect; inconclusive means small, poorly fitted or top-dose-only effect, or another doubt; inactive means no such curve, though single readings can be large; an effect the other way counts as inactive or inconclusive.

SMILES | IMPase inh | 15-hLO-2 inh | IMPase Li cell | 12-hLO inh
S=c1nc(SCc2ccccc2)[nH]c2ccccc12 | · | · | 14µM | ·
O=C(O)C1=CC(=C(c2ccc(O)c(C(=O)O)c2)c2ccc(O)c(C(=O)O)c2)C=CC1=O | ? | 7.9µM | ? | ?
CCOC(=O)C1=C(c2ccccc2)NC(=S)NC1c1cccc([N+](=O)[O-])c1 (centres undefined) | – | · | · | –
CCCCCCCC[N+](CCCCCCCC)(CCCCCCCC)CCCCCCCC | · | 32µM | – | ?
O=c1cc(-c2cc(O)c(O)c(O)c2)oc2cc(O)cc(O)c12 | · | 12.6µM | – | –
CC(=O)N=c1sc2nc3ccccc3nc2n1N(C(C)=O)C(C)=O | ? | ? | 13µM | –
CC(=O)c1sc2nc(-c3cccs3)cc(C(F)(F)F)c2c1N | ? | – | – | –
C=CC(C)(O)CC1[C@@]2(C)CCCC(C)(C)C2CC[C@]1(C)O (some centres undefined) | · | · | – | ·
CC(C)c1nc2sc3c(=O)[nH]cnc3c2c2c1CCC2 | · | · | – | –
N#Cc1cc2c(nc1SCC(=O)Nc1nccs1)CCCCC2 | ? | – | ? | –
O=c1[nH]ncc2c3ccccc3n(Cc3ccccc3)c12 | – | – | – | –
O=C(COC(=O)CSc1ccc2ccccc2c1)NC1CC1 | – | · | · | –
CCOC(=O)c1ccc(COC(=O)c2ccc3c(c2)-c2ccccc2C3=O)cc1 | – | – | – | –
Cc1ccc(C)n1-c1ccc(-c2nnc3n2CCCCC3)s1 | ? | – | 12.6µM | –
OC(Cc1ccccc1)(Cc1ccccc1)c1ccccc1 | · | –[11.4 µM] | – | –[11.4 µM]
Cc1c2cccc(Sc3ccccc3)c2c2c3c(cccc13)[S+](c1ccccc1)C2 (centres undefined) | · | –[11.4 µM] | – | –[11.4 µM]
CCOC(=O)C1=C(Cc2ccc(OC)cc2)C(=O)c2ccccc2C1=O | – | 13µM | – | –
Cc1nc(Nc2ccccc2)c2nc(-c3ccccc3)n(CCCN3CCCCC3C)c2n1 (centres undefined) | · | – | – | –
N#C/C(=C\c1ccc(-c2ccc(C(=O)O)cc2)o1)C(=O)Nc1ccccc1C(=O)O | – | · | · | ·
COc1ccc(C2C(C(=O)c3ccc(C)o3)=C(O)C(=O)N2c2cc(C)on2)cc1OC (centres undefined) | ? | – | 10µM | –
Oc1c(Cl)cc(Cl)cc1Sc1cc(Cl)cc(Cl)c1O | · | 6.3µM | – | ?
CCCCc1nc2c(c3c1C[C@H](C)OC3)CN(C(=O)Cc1cccc(OC)c1)CC2 | · | · | – | –[11.4 µM]
C1CCc2nnc(-c3nnc4n3CCCCC4)n2CC1 | – | – | – | –
COc1ccc(Oc2ncc3nc(-c4cccc(C#N)c4)c(=O)n(Cc4cccc(OC)c4)c3n2)cc1 | · | – | – | ·
N#Cc1cccc(NC(=O)CSc2ccccc2)c1 | – | – | – | –
SMILES | IMPase inh | 15-hLO-2 inh | IMPase Li cell | 12-hLO inh
Cc1ccc(-n2c(=S)[nH]c3sc4c(c3c2=O)CCC4)cc1 | · | · | 11µM | ·
CC(C)N(CCC(=O)c1ccc2ccccc2c1)Cc1ccccc1 | – | 13µM | – | ?
CCCCCn1c(NC(=O)c2ccco2)c(S(=O)(=O)c2ccc(C)cc2)c2nc3ccccc3nc21 | ? | – | 11µM | ?
O=C1SC(SCc2ccccc2)=N/C1=C\c1ccco1 | ? | ? | – | ?
COc1ccc(NC(=S)NCCc2ccc(S(N)(=O)=O)cc2)c(OC)c1 | · | · | – | ·
CCCn1c(-c2ccc(F)cc2)nc2c(NCCN(C)C)nc(C)nc21 | · | – | – | –
Nc1ccc(-c2ccc(N)c(O)c2)cc1O | · | – | – | –
O=c1c2ccccc2sn1-c1ccccc1 | – | 1.3µM | – | 13µM
CCC(=O)O[C@H]1C(O[C@@H]2C(C)[C@H](O[C@H]3C[C@@](C)(OC)C(O)C(C)O3)C(C)C(=O)OC(CC)[C@@](C)(O)C(O)[C@H](C)C(=O)C(C)C[C@]2(C)O)OC(C)CC1N(C)C (some centres undefined) | · | – | – | –
Cn1c(=NC(=O)COc2ccccc2)sc2ccccc21 | · | · | 13µM | ·
Cc1ccc(C)c(N(CC(=O)N/N=C/c2ccc(-c3ccc([N+](=O)[O-])cc3)o2)S(=O)(=O)c2ccccc2)c1 | – | ? | ? | –
CCOc1ccc(C(CC(=O)O)NC(=O)c2sc3ccccc3c2Cl)cc1 (centres undefined) | – | · | 8.9µM | –
Cc1ccc2nc(NC(=O)c3ccco3)sc2c1 | – | – | – | –
Cc1ccc(-c2nc(=S)c3c(n2Cc2ccco2)CC(C)(C)OC3)cc1 | – | ? | 4µM | –
COc1ccc(CCN2C(=O)CC(Nc3ccc(N4CCOCC4)cc3)C2=O)cc1OC (centres undefined) | – | 25µM | – | ?
CCOc1ccccc1NC(=S)NC(=O)CCCOc1ccc(Cl)cc1Cl | – | 16µM | – | ?
CCOc1cc(/C=C2\SC(=S)N(Nc3ccccc3)C2=O)ccc1O | – | 13µM | – | ?
Cc1c(C(=O)O)sc2ncnc(N3CCCCC3C)c12 (centres undefined) | ? | – | 5.6µM | –
Nc1c(N=Nc2ccc(-c3ccc(N=Nc4cc(S(=O)(=O)O)c5ccccc5c4N)cc3)cc2)cc(S(=O)(=O)O)c2ccccc12 | · | 3.2µM | – | ?
